Data from the OligoGym collection.

target: C11orf53; test: pooled miR-30 sensor sort-seq; sequence = guide strand; conditions: shRNA
Further: reference of the scale not given here.

| Sequence | sensor-assay potency score (higher = more potent) |
| --- | --- |
| TTCTGACACCGTAGTAACCTGA | -0.43 |
| TCGTCCACTAACAAAGAGCAGC | -0.909 |
| TTACTGTTGTGGAAGTCTGAGT | -0.608 |
| TCTGACACCGTAGTAACCTGAC | 0.0785 |
| TGACACACCTAAAACAATCTTT | 0.469 |
| TATTCTGAAAATCCAGTCCTGA | -0.0201 |
| TCAGATAAGAAAGATCTTCTGA | 0.556 |
| TAAATAGGAAGTGAGCTGGGTC | 0.00724 |
| TTATTCTGAAAATCCAGTCCTG | 0.403 |
| TAGGTCATTTGACACCGTCATG | -1.72 |
| TTTACTGTTGTGGAAGTCTGAG | -0.231 |
| TTTGACACCGTCATGAAAGGGG | 0.41 |

target: C11orf54; test: as above; conditions: shRNA

| Sequence | sensor-assay potency score (higher = more potent) |
| --- | --- |
| TGGAGTAGTGTCATAATGGTAG | -0.457 |
| ATAAACTCAGAATTGAACCCGA | 0.903 |
| TTCTTCATCAGAGTTCAAGGGG | 0.466 |
| TAAACTCAGAATTGAACCCGAG | 0.00773 |
| TTTCTCACTGTATTTCTCCAGT | -0.237 |
| TTTCATTTCATAAAAATGCAAC | -0.462 |
| TTATTCACTTCTTCATCAGAGT | -0.552 |
| TTTTATTCAGATCATAAACTTT | -0.546 |
| TCTGAAATGGACCTGCTCCTGC | -0.481 |
| TATTCCACTATATCTGGAGTAG | -0.318 |
| ATAAGTAAGGCACACCTCCAAC | -1.21 |

target: C12orf42; test: as above; conditions: shRNA

| Sequence | sensor-assay potency score (higher = more potent) |
| --- | --- |
| TAGGTCTTGTGTGTCTACTGAT | -0.227 |
| TTCATGTGATTAATGAATCTGG | 0.286 |
| TTCATAACAAGGGATGTGCTTT | -0.454 |
| TTTATTAACCTCTTGGAGGGGA | 0.548 |
| TTAGGTCTTGTGTGTCTACTGA | 0.176 |
| TGTGCTTACAGAACACCTGGGG | 0.85 |
| TGATTAATGAATCTGGAGCAGG | -0.678 |
| TCTGCTTTGGATGTCGTCGGGG | -0.507 |
| TCTTGTGTGTCTACTGATGTGT | 0.434 |
| TCGAGCTCTGTGTTACTCGGGC | -0.424 |

target: C13orf33; test: as above; conditions: shRNA

| Sequence | sensor-assay potency score (higher = more potent) |
| --- | --- |
| TTGATGTAGCTGCTGAGGCGGT | -0.889 |
| TTGCTCAATATAGTTTCCCTGT | -0.333 |
| TTTATAATCACAGTAGTTGGTC | 0.0911 |
| TAACTTAATCGTCTCCTTCTTT | -0.331 |
| TAATAAAGAACAACATTGGTTT | -0.342 |
